Compound activity from PubChem.
CBFb RUNX1 block = inhibitors of human CBF-beta and RUNX1 interaction. Q01196+Q13951. AlphaScreen CBFb-His/RUNX1-biotin binding, biochemical. Potency, µM (series often up to 59.8 µM), inactives show at the top dose activity, negative = inhibition, actives largely listed as inhibitors. 230,000 tested, under 10 active. AID 1477; also: % of control where 0% means no effect
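CBFb-His/RUNX1-biotin, 30 nM each, preincubated 20 min RT; compound 15 min RT; Ni + streptavidin beads 50 ng each, 90 min RT; AlphaScreen read.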
ALDH1A1 inh = inhibitors of human aldehyde dehydrogenase 1A1; P00352; Purified ALDH1A1, NADH fluorescence, propionaldehyde substrate; Potency, µM (highest dose often 75.3 µM), without a hit: top-dose activity, negative = inhibition, actives largely listed as inhibitors; 220,000 tested, 7.3% active; active = well fitted inhibition curve with a large enough effect, not every such curve was filed as active; inconclusive = small, poorly fitted or top-dose-only effect, or another doubt; inactive = no such curve, though single readings can be large or run the other way;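 also: potency is read from the fitted curve at half-maximal effect; plate controls were no enzyme wells and a reference inhibitor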
HPGD inh = HPGD (human) dehydrogenase inhibition | 150,000 tested, 4.3% active | Potency, µM, inactives show at the top dose activity change, negative = inhibition, most hits filed as inhibitors | purified HPGD, NADH fluorescence kinetic, PGE2 substrate | P15428; active = well fitted inhibition curve with a large enough effect, not every such curve was filed as active; inconclusive = small, poorly fitted or top-dose-only effect, or another doubt; inactive = no such curve, though single readings can be large or run the other way; also: potency is read from the fitted curve at half-maximal effect; % is scaled to controls: 0 for no effect and ±100 for the full control effect
Target sequence (P15428 whole entry, looked up): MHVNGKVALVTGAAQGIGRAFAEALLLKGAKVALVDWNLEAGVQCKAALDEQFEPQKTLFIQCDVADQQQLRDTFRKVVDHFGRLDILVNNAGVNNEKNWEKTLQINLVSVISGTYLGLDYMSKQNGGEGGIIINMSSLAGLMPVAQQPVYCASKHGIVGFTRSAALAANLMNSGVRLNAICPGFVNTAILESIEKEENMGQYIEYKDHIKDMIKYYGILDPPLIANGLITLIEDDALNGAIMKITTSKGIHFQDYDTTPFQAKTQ
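NADH formation kinetics: reaction with 30 uM PGE2 and 1 mM NAD+ (final), 20 nM enzyme, Tris-HCl pH 8 with Tween 20, after 15 min compound preincubation at room temperature. Fluorescence change, last versus first of five reads.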
HTT cytoprotect = protects HTT-Q103 PC12 cells, measured by ATP | 230,000 tested, 0.14% active | AID 1471 | Potency, µM (top dose mostly 56.4 µM), without a hit: cytoprotection (ATP increase), actives largely listed as activators | PC12 HTT-Q103 induced, cytoprotection, ATP luminescence, 40 h; also: potency is read from the fitted curve at half-maximal effect; % of control where 0% means no effect; nearly all actives have a fitted effect of over 45% in size
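Rat PC12, Q103 Htt exon1-GFP fusion, ecdysone promoter; tebufenozide inducer 100 nM final; compound titration; qHTS, 1500 cells/well; ATPlite luminescent read.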
KDM4E inh = blocks human JMJD2E demethylase activity; B2RXH2; JMJD2E catalytic domain, FDH-coupled NADH fluorescence (FDH is formaldehyde dehydrogenase); Potency, µM (top dose mostly 57.1 µM), inactives show at the top dose activity change, negative = inhibition, hits mostly inhibitors; 230,000 tested, 1.6% active; active = well fitted inhibition curve with a large enough effect, not every such curve was filed as active; inconclusive = small, poorly fitted or top-dose-only effect, or another doubt; inactive = no such curve, though single readings can be large or run the other way;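 also: potency is read from the fitted curve at half-maximal effect; 0% = wells with enzyme and -100% = buffer wells without enzyme; nearly all actives have a fitted effect of over 50% in size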
Target sequence (B2RXH2 1-337 limits assumed): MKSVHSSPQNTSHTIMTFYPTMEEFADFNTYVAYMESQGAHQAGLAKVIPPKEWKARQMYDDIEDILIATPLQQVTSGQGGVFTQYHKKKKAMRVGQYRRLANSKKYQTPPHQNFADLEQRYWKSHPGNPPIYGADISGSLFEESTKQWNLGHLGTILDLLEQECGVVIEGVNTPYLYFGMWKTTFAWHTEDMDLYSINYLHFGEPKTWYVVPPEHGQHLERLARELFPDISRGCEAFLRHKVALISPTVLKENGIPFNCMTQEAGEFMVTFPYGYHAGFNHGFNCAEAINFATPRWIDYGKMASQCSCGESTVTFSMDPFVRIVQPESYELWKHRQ
HttQ103 aggreg = mutant huntingtin aggregation inhibition; PC12 HttQ103-GFP aggregates, Acumen cytometry, 40 h; AID 1688; Potency, µM (top dose mostly 46.1 µM), for inactives: at the top dose activity change, negative = inhibition, hits mostly inhibitors; 220,000 tested, 1.1% active; also: potency is read from the fitted curve at half-maximal effect; % is scaled to controls: 0 for no effect and ±100 for the full control effect; nearly all actives have a fitted effect of over 60% in size
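Read-out: GFP aggregate count by laser scanning cytometer (488 nm excitation, 500-530 nm emission, 1–25 µm objects >6 SD above background). Cells: PC12, inducible HTTex1-Q103-GFP, 100 nM tebufenozide; compounds titrated.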
* marks the source's active call; other numbers are inactive results; ? = inconclusive; / = no result given; [ ] = remark or other dose. In the library only some 9.8% were active in any assay of this set; here they are far more common. Unless noted, calls follow the shape of the dose curve; as a rule, active = well fitted curve in the direction sought with a large enough effect; inconclusive = small, poorly fitted or top-dose-only effect, or another doubt; inactive = no such curve, though single readings can be large; an effect the other way counts as inactive or inconclusive.

SMILES	CBFb RUNX1 block	ALDH1A1 inh	HPGD inh	HTT cytoprotect	KDM4E inh	HttQ103 aggreg
C#CCNC(=O)C(C)c1ncc(C(F)(F)F)cc1Cl (configuration not stated)	?	7%	/	-24%	4%	-5%
Cc1ccc(C2(O)CN(c3ccccc3)C3=[N+]2CCS3)cc1 (configuration not stated)	-4%	1%	0%	15%[10 µM]	-4%	?
COc1ccc(N2CCN(C(=O)CCNS(=O)(=O)c3ccccc3)CC2)cc1	8%	-8%	/	-20%	-7%	12%
CCCCCCNc1nc(NCc2ccco2)nc(OCC)n1	2%	-3%	-19%	-59%	-4%	10µM*
CCN(CC)c1ccc(C=Nc2ccc(C#N)cc2)c(O)c1	15%	35µM*	28µM*	-8%	?	7%[9.22 µM]
Cc1ccc(N=Nc2c(O)c3ccccc3[nH]c2=O)c(S(=O)(=O)N(C)C)c1	-5%	14µM*	-1%	-13%[10 µM]	12%	4%[9.22 µM]
CSc1ccccc1Nc1ncnc(N)n1	2%	7%	/	16%[10 µM]	-1%	13%[9.22 µM]
COc1ccc(NC(=O)c2sc3nc(Cc4ccccc4)cc(C(F)(F)F)c3c2N)cc1OC	0%	-3%	-10%	/	5%	13%
CN(C(=O)CC1C(=O)NCCN1CC1CCCCC1)C1CCOCC1 (configuration not stated)	3%	/	/	26%[10 µM]	?	-23%[9.22 µM]
O=C(OCC(=O)N1CCCCCC1)c1ccc(Cl)c(S(=O)(=O)N2CCCC2)c1	-16%	?	/	-24%	13%	18%
O=S(=O)(CCC(F)=C(F)F)c1nnnn1C1CCCCC1	-2%	18%	-7%	4µM*	-6%	/
Cc1ccc(-c2c(C#N)c(N)n3c(nc4ccccc43)c2C#N)cc1	?	19µM*	?	-7%[10 µM]	?	10µM*
O=C(NCCO)C(=O)NCC1OCCCN1S(=O)(=O)c1cccs1 (configuration not stated)	-8%	18µM*	-4%	-13%[10 µM]	-3%	3%
CN(Cc1nc(-c2cnccn2)no1)Cc1n[nH]c2c1CCCC2	-8%	-3%	/	-3%[10 µM]	2%	9%[9.22 µM]
CSC1=N/C(=C\c2ccc(C)s2)C(=O)S1	-1%	-14%	-5%	5%[10 µM]	-3%	3%
CCC(=O)O[C@@]1(C(=O)SCF)[C@@H](C)C[C@H]2[C@@H]3C[C@@H](F)C4=CC(=O)C=C[C@@]4(C)[C@]3(F)[C@@H](O)C[C@]21C	8%[21.7 µM]	12%[20.9 µM]	-7%	-5%[40.3 µM]	0%[25.5 µM]	6%[20.6 µM]
C=C1c2cccc(C(F)(F)F)c2O[C@H](C(=O)OCC)C1OC (mixture of isomers)	21%[89.1 µM]	3%	-9%	-3%	/	/
COc1ccc(-c2ccc(S(=O)(=O)n3nc(OC(=O)c4cccs4)cc3N)cc2)cc1	2%	1%	/	-22%[10 µM]	-27%	0%[9.22 µM]
CC1CCN(c2nc(Cl)nc(Nc3ccc([N+](=O)[O-])cc3)n2)CC1	12%	16µM*	-20%	/	-3%	-23%
C[N+](C)(C)c1ccc(/C=N/Nc2nc(Cl)c(C#N)c(Cl)c2Cl)cc1	-8%	16µM*	-24%	10%[10 µM]	?	7%
S=c1[nH]nc(COc2ccc(Cl)cc2)n1C1CCCCC1	-3%	?	14µM*	-25%[10 µM]	?	-5%
CC1CC(C)(C)NC(=S)S1 (configuration not stated)	6%	13µM*	22µM*	-21%	0%	1%[9.22 µM]
CN(CCn1ccnc1)Cc1cn(Cc2ccccc2)nc1-c1ccc2c(c1)OCO2	-2%	/	/	24%[10 µM]	0%	-4%[9.22 µM]
Cc1ccc(NC(=O)Cn2cnc3cc([N+](=O)[O-])ccc3c2=O)cc1	-29%	4%	/	-1%[10 µM]	-1%	3%[9.22 µM]
O=C(CCc1nc(-c2ccccc2)no1)NCC1CCCO1 (configuration not stated)	5%	?	25µM*	-31%	2%	-11%
SMILES	CBFb RUNX1 block	ALDH1A1 inh	HPGD inh	HTT cytoprotect	KDM4E inh	HttQ103 aggreg
Cc1cccc(N=Nc2c(C)nn(-c3ccccc3)c2N)c1C	?	-10%	16µM*	-7%[10 µM]	-3%	6%
COc1ccc(CNc2cc(NCCCO)c([N+](=O)[O-])c3nonc23)cc1	0%	10µM*	/	-48%	?	0%
O=C(Nc1nc(-c2ccccn2)cs1)c1cc(Cl)ccc1[N+](=O)[O-]	/	10µM*	/	-29%[10 µM]	?	?
COc1ccc(Cn2c(S(=O)(=O)CC(N)=O)nc3ccccc32)cc1[N+](=O)[O-]	?	7.1µM*	/	7%[10 µM]	-10%	-6%[9.22 µM]
COc1ccc(NC(=O)C2CCN(C(=O)c3ccc(OC)cc3)CC2)cc1	-7%	-4%	-10%	-8%	-4%	10%
Cc1cc(NNC(=O)c2cccc(C(F)(F)F)c2)nc2c1c(C)nn2C	20%	13%	/	4%[10 µM]	1%	-10%[9.22 µM]
COc1ccccc1C1CC(=O)Nc2cc3c(cc21)OCCO3 (configuration not stated)	3%	?	32µM*	-46%[10 µM]	-6%	20%
OCCSc1ncnc2c1oc1ccccc12	-1%	?	25µM*	-15%[0.074 µM]	4%	1%
O=C(OCC(=O)c1cccs1)c1ccccc1	29%	13µM*	14µM*	-6%	5%	9%
O=C(c1cc(-c2ccccc2O)on1)N1CCc2ccccc2C1	2%	?	?	1%	-4%	7%
CC(C)(C)c1nc(SCC(=O)NCc2ccco2)c2ccccc2n1	-1%	?	-18%	6%	-5%	23%
CC(=O)Nc1cccc(NC(=O)CSc2nnnn2C(C)C)c1	4%	14µM*	-3%	30%[10 µM]	5%	5%
Cn1c(=O)c2c(nc(N3CCCCC3)n2CCSc2nc3ccccc3o2)n(C)c1=O	/	/	/	-12%[0.074 µM]	/	/
COc1ccc(N2COC3c4cccc5cccc(c45)C32)cc1 (configuration not stated)	-22%	19µM*	-20%	27%[1.9 µM]	-9%	?
CC(C)OC(=O)C1CC=CCC1C(=O)Nc1ccc(Cl)cc1 (configuration not stated)	7%	4%	-6%	-7%	4%	-23%
COc1ccccc1-c1cn(C(C)(C)C)nc1C	4%	1%	/	-26%	-1%	8%
COc1cccc2c(Cl)c(CCCl)c(C)nc12	1%	3%	/	-7%[10 µM]	-3%	-23%
S=c1[nH]nc(Cc2noc3ccccc23)n1-c1ccccc1	6%	-2%	/	-26%	1%	-1%
CC(C)(CO)NCc1ccc(Br)cc1	8%	1%	/	/	-10%	25%
COC(=O)c1ccccc1S(=O)(=O)N(Cc1cc2ccc(OC)cc2[nH]c1=O)CC1CCCO1 (configuration not stated)	5%	2%	-7%	-4%[10 µM]	-3%	3.5µM*
O=C(CSc1nc(O)cc(=O)[nH]1)N1CCCc2ccccc21	6%	22µM*	18µM*	0%	0%	-22%
O=c1[nH]c(=O)n(-c2ccc(F)cc2)c2c1C(C(F)(F)F)(C(F)(F)F)N=C(c1ccc(F)cc1)N2	-4%	2%	-6%	14%[10 µM]	-29%	3.2µM*
COc1ccc(NC(=O)Cc2ccccc2)cn1	4%	-2%	/	-19%	-5%	-6%
CC(C)(O)C#Cc1ccc(C(=O)N2CCN(c3ccccc3)CC2)cc1	-2%	8%	-2%	/	1%	13%
CC1(C)OC(=O)C(=CNCC(O)c2ccccc2)C(=O)O1 (configuration not stated)	4%	11µM*	-18%	-31%	2%	5%
